Consider 40 sequences from the supplement of paper PMC6555819.

The subject of this assay is VDR:RXRa (NR concentration 270 nM, RXRa partner concentration 90 nM). Description: PBM binding z-score (relative to random genomic background probes); higher = stronger binding; sequences stand for … in GC…GCGATTGACAGCGTAGAATGAAGG
How it is done: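 Protein-binding microarray (Agilent 4x180K custom design, double-stranded 60-nt probes: 5' GC cap, 34-nt variable region, 24-nt constant primer region; full probe sequence given). Purified or IVT nuclear receptor:RXRα heterodimers (3:1 NR:RXRα, mostly 270:90 nM) or homodimers were incubated for 1 h in PBS with 2% milk and no ligand, then detected with Alexa488 antibodies. Fluorescence from o1-orientation probes (~5 replicates averaged) was converted to z-scores against 500 random hg19 background probes. Variable regions are seed direct-repeat (DR0–DR5) sites, all their single-nucleotide variants and half-site ablations.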
Sequence ATACCAAGGTGATCGTGAGGTCTTTGATACTAAC showed a PBM binding z-score of 0.526.
In the case of ATCTCTAGGTAAAAGTTCAGTTAATCCCGAGGAT it was 1.44.
In the case of CAGCTTAGGTCAGGGCCAGTATAGGAGGAACGTT it was 0.513; in that of CCGACTAGGGCAAAGGTTACCATACTCAGTACGA, 1.61; in that of TCTAGTTGGTGAAAGGTCACACACTCGAAATGCG, 4.89.
With ATCTCTAGGTGAAGTTCAGTGAAAGATCGATAGA, the PBM binding z-score came to 0.563.
In the case of TCTAGCCGGCCAGAGGGTCACTCAAGAGGTACGG it was 1.41; in that of TCTAGCAGGCCAGAGGGTCACTCCAGAGGTACGG, 0.993.
Turning to TCTTGTAGATCAATAAAGGTTAAGAAAGTGCGCT, the PBM binding z-score came to 2.18.
Under GCGACTGGGGCAAGGCAGGTTACCATAAGGTTGG stands -0.166; under ATCGAAAGGTCGTGAGGTGGGTATACAGAAAGGC, 3.58; under CGAACGAGTGCATGAGTTGATAGCAAATGCCGAT, 1.58.
In the case of ACTATTAGTTGACTTAGGGCAACCGATACGACGC it was 0.152.
In the case of ACTATTAGTTGACTTAGGGCACCCGATACGACGC it was 0.0637; in that of GCATATAGGTAATACACGGTGAAAGTCCGATTGT, -0.0227; in that of ATATGTAGGTTACATCCGGGTCATTCAAGCTATG, 4.17.
On to GGAGCGAGGGCAAAGTTGATAGCATCTGTCGACG, for which the PBM binding z-score came out at 0.834.
Under CCTTACGGGTTAAGGTTATAGCACGGGTGGTACG stands 0.894; under GCGACTGAGGCAAAGCAGGTTACCATAAGGTTGG, -0.292.
Under GCGACTGGGGCATCAGCAGGTTGCCATAACTTAA stands -0.532; under ATCGAAAGGTCGTGAGGTGAGTATTCAGAAAGGC, 3.7.
Under GCTGCTAGGTCAGGTTGGGCAGCTAACGGGTACG stands -0.00639; under CAGCCTAGGTCAGGGCCAGTATAGGAGGAACGTT, 0.31.
For AGTCAAAGTTCATCTAGGTAACGGAAGATATGCT, the PBM binding z-score was found to be 4.95.
In the case of ACTCGGAGGACAAAGGTCCGAGCTACGCCAGTGA it was -0.323.
In the case of AGCTCTAGGTAACCAAGTTCAGTGAATGCCGAAC it was 3.88.
Under CGAACTAGGTCATTGACAGCACAGTGAATAGTAA stands 2.15; under ATCTCTAGGTAAAGATATTTCAGTGAATGCAAAT, 0.441.
With CAAACTAGGTCACAGAGGTCTAAGTCCGTGCGTA, the PBM binding z-score came out at 4.9.
Under ATCTCTATGTAAAAGTTCAGTGAATCCCGAGGAT stands 1.2; under ACTTACAGGTCAACGAGGTTATAGCACGCGTATA, 7.66.
Under CGAACTAGGTCAGAACAGGACACTGAAGGATGAT stands 1.14; under AGTATGAGGTTATTAAGATCAGGGAATTGCGGTC, 2.58; under CAAACTAGGTCACAAAGGTCAAAGTCCGTGCGTA, 7.28.
Regarding GCTCGGAGGACAAGGTCATAGCTTTGTCCGTAGA, the PBM binding z-score is 3.33.
Regarding CCAGACAGGTGAGAAGGTAACTCCGCCTCGATTA, the PBM binding z-score was -0.335.
CTCGATAGGTCGGTTGAGGTGAGTATACGGATAA: the PBM binding z-score came to 0.436.
ACAGACTGGTGAGTGAAGGTAACTCAGCTGGACG registered a PBM binding z-score of -0.365.
In the case of ATCGAAAGGTCGACGAGGTGGGTATACACCGTTT it was 4.34.
Under CCCACTGGGGCAAGGTTACCATAACGCACAGCCA stands 0.132.
